For some of these results: Measured potencies and affinities stand elsewhere.
Columns and labels:
Set-up in all cases: scale not given: direction of the effect not stated beside the values
[1] = target: Protein translocase subunit SecA (Escherichia coli (strain K12)) (UniProt P10408); assay: Assay to Identify E. coli SecA ATPase Inhibitors; type: functional; details: 30 µM
[2] = target: T1, Ubiquitin-activating enzyme e1, putative (Leishmania donovani (strain BPK282A1)) (UniProt E9BSI1); assay: Leishmania donovani Ubiquitin Activating Enzyme (LdE1); type: functional; details: 30 µM
T1 sequence (whole entry): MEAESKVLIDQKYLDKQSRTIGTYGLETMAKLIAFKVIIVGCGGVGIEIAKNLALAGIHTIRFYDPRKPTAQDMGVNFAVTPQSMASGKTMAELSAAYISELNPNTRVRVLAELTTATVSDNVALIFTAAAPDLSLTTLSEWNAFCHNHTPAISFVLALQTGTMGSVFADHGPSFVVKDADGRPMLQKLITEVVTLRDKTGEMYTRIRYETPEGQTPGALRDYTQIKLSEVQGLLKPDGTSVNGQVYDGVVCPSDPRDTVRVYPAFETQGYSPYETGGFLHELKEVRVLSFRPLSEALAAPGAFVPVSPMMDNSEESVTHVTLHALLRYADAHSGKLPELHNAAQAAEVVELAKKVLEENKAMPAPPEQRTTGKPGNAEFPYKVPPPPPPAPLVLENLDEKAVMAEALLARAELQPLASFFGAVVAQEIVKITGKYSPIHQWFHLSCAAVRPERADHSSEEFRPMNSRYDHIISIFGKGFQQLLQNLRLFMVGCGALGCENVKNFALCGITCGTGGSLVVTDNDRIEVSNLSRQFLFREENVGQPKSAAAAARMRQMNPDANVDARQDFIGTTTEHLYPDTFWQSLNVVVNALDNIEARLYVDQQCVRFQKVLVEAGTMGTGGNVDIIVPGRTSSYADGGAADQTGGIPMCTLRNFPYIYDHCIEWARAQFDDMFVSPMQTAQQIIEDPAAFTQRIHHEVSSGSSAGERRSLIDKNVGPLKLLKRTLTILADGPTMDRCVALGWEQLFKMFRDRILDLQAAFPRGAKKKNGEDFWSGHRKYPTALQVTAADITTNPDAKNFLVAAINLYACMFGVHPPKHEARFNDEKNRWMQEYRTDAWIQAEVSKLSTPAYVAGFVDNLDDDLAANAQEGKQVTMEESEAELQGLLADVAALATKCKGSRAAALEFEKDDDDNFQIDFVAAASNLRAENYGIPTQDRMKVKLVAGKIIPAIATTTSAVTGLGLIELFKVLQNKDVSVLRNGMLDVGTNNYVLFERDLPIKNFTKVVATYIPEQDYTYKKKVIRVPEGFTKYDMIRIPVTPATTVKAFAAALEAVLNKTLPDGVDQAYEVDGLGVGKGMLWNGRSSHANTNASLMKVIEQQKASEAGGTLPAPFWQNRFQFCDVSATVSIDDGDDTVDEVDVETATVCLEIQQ

[3] = target: AMP-activated protein kinase, AMPK (Homo sapiens) (UniProt P54646+O43741+P54619+Q9UGJ0+Q9Y478+Q13131+Q9UGI9); assay: AMP-dependent Kinase enzyme assay. An in vitro enzyme assay that detects ADP turnover that is directly proportional to AMPK activity. This uses naive AMPK that is activated during the assay with MK-8722; type: functional; details: 30 µM
[4] = target: Sialic acid-binding Ig-like lectin 9 (Homo sapiens) (UniProt Q9Y336); assay: Hs-Siglec9 ALPHAscreen SOP 20170721; details: 10 µM
Sialic acid-binding Ig-like lectin 9 (Homo sapiens), sequence (Q9Y336 whole entry): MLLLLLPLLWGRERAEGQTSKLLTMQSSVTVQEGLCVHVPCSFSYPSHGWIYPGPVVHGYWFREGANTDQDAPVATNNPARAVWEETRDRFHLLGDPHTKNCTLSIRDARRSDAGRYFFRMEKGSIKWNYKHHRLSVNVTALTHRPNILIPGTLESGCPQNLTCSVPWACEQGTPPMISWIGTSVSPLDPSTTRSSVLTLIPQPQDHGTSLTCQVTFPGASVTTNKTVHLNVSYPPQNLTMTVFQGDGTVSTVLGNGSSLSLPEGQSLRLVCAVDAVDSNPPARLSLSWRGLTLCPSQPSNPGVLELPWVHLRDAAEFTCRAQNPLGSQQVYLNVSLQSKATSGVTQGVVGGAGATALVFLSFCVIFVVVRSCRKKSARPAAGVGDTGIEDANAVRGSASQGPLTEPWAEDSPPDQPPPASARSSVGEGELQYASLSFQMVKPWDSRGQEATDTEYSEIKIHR

Trypanosoma cruzi = assay: Trypanosoma cruzi phosphomannomutase and mannose-1-phosphate guanylyltransferase assay; type: functional; details: 10 µM
[5] = target: T2, Arginase-2, mitochondrial (Homo sapiens) (UniProt P78540); assay: in vitro enzyme assay to detect the production of urea directly proportional to the activity of Arginase II; type: functional; details: 33.3 µM; also: in the data most compounds retested in dose-response had high values
T2 sequence (whole entry): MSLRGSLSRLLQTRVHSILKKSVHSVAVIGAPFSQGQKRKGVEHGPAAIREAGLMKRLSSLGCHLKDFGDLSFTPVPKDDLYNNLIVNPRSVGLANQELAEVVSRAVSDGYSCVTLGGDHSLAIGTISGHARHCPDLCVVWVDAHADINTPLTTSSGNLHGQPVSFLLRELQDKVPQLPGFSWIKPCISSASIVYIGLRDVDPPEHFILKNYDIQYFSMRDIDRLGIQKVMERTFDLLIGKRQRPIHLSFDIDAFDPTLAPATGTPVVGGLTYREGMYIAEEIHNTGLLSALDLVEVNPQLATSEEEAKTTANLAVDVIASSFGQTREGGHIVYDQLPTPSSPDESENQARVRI

[6] = target: T3, Proteasome subunit beta (Trypanosoma cruzi) (UniProt O96673); assay: Trypanosoma cruzi proteasome chymotrypsin-like activity (TcProtChymo) assay.; also: in the data most compounds retested in dose-response had high values; type: functional; details: 9.37 µM
T3 sequence (whole entry): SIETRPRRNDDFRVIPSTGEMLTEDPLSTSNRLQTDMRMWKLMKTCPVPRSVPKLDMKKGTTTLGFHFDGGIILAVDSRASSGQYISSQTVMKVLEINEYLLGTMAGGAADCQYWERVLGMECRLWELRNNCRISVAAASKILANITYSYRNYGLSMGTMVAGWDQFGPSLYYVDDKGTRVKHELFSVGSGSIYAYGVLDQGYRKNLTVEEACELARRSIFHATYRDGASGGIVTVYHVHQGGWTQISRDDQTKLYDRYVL

Homo sapiens = species: Homo sapiens; assay: To identify inhibition of the IFN signalling (Jak-Stat) pathway via expression of an eGFP reporter gene under the control of an IFN-stimulated response element (ISRE) containing MxA promoter.; type: functional; details: 30 µM
[7] = target: T4, Tyrosyl-tRNA synthetase, putative (Trypanosoma cruzi (strain CL Brener)) (UniProt Q4DSP6); assay: Trypanosoma cruzi tyrosyl tRNA synthetase (TcYRS) _High Tyrosine SOP; type: functional; details: 30 µM; also: in the data most compounds retested in dose-response had high values
T4 sequence (whole entry): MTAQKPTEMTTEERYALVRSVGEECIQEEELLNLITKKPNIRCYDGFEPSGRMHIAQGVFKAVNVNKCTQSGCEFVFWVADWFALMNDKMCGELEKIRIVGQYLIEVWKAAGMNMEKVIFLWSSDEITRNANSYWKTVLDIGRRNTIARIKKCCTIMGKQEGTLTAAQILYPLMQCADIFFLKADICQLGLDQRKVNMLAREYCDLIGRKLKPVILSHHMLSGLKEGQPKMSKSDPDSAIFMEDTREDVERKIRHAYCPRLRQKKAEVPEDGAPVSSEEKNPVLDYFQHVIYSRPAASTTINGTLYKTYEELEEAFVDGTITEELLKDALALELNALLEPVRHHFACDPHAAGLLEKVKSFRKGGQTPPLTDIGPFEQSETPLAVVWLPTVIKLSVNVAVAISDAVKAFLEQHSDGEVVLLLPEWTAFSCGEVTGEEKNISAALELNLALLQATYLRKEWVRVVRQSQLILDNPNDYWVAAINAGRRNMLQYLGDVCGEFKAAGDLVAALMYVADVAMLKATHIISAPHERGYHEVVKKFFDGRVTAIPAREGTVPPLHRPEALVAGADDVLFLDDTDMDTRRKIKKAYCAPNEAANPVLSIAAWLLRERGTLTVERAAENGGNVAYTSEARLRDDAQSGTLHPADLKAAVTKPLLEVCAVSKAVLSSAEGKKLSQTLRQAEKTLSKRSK

[8] = target: T4, Tyrosyl-tRNA synthetase, putative (Trypanosoma cruzi (strain CL Brener)); assay: Trypanosoma cruzi tyrosyl tRNA synthetase (TcYRS) SOP; type: functional; details: 30 µM
[9] = target: Chromo domain-containing protein 1 (Saccharomyces cerevisiae (strain ATCC 204508 / S288c) (Baker's yeast)) (UniProt P32657); assay: ScCHD-1 Enzyme Inhibition Assay; type: functional; details: 30 µM; also: in the data most compounds retested in dose-response had high values
Chromo domain-containing protein 1 (Saccharomyces cerevisiae (strain ATCC 204508 / S288c) (Baker's yeast)), sequence (P32657 whole entry, the tested form may be a part): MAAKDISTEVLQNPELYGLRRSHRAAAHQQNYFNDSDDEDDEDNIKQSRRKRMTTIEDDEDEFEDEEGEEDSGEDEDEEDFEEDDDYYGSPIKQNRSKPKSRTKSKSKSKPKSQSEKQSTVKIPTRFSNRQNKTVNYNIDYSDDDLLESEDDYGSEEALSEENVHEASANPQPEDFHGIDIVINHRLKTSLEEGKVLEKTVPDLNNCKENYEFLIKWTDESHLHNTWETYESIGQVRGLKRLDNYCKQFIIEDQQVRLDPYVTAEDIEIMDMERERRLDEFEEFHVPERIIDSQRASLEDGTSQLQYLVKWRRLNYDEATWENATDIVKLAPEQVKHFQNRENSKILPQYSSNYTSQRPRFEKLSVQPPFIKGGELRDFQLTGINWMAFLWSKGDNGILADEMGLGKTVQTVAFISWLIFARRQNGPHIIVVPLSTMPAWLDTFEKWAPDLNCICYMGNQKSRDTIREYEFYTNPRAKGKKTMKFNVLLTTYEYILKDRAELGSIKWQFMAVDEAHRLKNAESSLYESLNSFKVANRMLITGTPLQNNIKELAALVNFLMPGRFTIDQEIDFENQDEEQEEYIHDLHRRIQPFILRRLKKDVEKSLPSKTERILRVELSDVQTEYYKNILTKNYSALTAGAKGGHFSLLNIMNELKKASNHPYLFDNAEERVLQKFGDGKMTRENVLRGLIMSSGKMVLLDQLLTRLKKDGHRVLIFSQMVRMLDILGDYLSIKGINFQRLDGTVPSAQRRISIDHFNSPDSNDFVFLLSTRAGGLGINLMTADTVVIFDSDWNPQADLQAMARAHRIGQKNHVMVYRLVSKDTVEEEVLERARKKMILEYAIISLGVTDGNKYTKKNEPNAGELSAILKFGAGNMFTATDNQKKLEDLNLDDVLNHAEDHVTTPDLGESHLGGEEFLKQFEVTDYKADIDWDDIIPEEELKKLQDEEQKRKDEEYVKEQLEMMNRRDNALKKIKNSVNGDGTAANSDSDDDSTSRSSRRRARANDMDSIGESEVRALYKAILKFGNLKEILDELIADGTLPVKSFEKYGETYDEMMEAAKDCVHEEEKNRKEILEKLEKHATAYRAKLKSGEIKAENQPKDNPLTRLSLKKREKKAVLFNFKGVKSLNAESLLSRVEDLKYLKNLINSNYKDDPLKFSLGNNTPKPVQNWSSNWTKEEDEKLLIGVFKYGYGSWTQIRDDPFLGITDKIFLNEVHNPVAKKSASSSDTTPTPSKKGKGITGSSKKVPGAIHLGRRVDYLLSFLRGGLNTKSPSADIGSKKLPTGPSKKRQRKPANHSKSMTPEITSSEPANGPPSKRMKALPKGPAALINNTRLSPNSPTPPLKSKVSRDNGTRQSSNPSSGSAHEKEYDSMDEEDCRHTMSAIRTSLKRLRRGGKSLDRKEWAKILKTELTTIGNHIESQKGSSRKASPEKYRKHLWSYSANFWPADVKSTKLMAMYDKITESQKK

Protein translocase subunit SecA (Escherichia coli (strain K12)), sequence (P10408 whole entry): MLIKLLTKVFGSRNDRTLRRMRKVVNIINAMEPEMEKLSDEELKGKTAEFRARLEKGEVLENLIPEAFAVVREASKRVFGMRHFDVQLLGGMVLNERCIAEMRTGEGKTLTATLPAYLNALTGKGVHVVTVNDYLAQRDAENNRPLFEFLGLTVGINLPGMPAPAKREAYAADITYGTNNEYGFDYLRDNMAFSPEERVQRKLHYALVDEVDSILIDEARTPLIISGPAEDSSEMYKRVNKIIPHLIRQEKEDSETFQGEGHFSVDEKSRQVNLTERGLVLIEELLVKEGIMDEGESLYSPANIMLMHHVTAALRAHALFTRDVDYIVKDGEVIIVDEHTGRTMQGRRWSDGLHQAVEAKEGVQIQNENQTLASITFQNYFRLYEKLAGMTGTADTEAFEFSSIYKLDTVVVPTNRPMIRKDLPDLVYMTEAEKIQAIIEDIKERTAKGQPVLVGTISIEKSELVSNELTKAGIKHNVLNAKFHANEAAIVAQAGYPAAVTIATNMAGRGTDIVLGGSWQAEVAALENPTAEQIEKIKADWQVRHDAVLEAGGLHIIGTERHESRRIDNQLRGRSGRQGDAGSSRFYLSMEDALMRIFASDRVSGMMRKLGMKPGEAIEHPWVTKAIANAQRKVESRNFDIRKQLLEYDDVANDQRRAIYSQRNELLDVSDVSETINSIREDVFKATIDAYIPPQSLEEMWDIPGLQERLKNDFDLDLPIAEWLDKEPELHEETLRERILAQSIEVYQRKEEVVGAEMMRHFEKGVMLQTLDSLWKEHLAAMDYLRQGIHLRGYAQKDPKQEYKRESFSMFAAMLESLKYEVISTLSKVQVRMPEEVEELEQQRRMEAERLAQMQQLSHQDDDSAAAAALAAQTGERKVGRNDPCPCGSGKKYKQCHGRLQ

Compound	Percent Effect [1] [%]	Percent Effect [2] [%]	Percent Effect [3] [%]	Percent Effect [4] [%]	Percent Effect (Trypanosoma cruzi) [%]	Percent Effect [5] [%]	Percent Effect [6] [%]	Percent Effect (Homo sapiens) [%]	Percent Effect [7] [%]	Percent Effect [8] [%]	Percent Effect [9] [%]
COCC(=O)N1CCC(c2noc3nc(C)cc(C(F)(F)F)c23)CC1	-6.46	4.05	9.11	-5.57	-2.37	-7.66	13.9	21.4	-2.15	-1.3	-1.78
CCn1cc2c(n1)CN(Cc1ccoc1)CC2COCC1CC1 (stereo not given)	-5.08	-10.8	-0.58	2.38	6.64	-1.67	7.69	-8.7	11.9	8.54	-4.61
CC(=O)N1CCCN(C(=O)NCc2cc[nH]n2)CC1	-8.38	13.2	-10.6	1.18	11.1	1.08	14.6	1	11.3	23.5	-8.49
CN(C)C(=O)COC1COC2(CCN(S(C)(=O)=O)CC2)C1 (stereo not given)	0.201	13.5	1.81	-7.02	-1.47	9.87	18.1	-9.56	4.32	12.8	-1.01
CC(C)c1n[nH]c(C2CN(Cc3nnc(C4CC4)o3)CCO2)n1 (stereo not given)	-2.46	0	9.78	-2.59	-3.87	-8.37	6.47	27.6	-5.42	-11.4	-1.54
Cc1nc(N2CCOCC2)nc2c1CCN(Cc1cccnc1)CC2	-2.77	0	0.954	7.94	-3.28	-56.8	3.08	-25.6	7.29	-2.5	-17.8
COc1ccccc1CNC(=O)N1CCCC(NS(C)(=O)=O)C1 (stereo not given)	-6.57	-15.6	-5.52	-17.1	-3.82	-2.74	12.8	24	-25.7	7.06	-22.9
CC(C)OCCN(Cc1cccc(O)c1)C1CCC(O)CC1 (stereo not given)	-4.61	0	-1.14	-7.69	-5.96	0.744	4.89	-1.68	0	-1.24	-0.807
CN(Cc1csc(-c2cccs2)n1)C(=O)CCn1ccccc1=O	-4.95	8	-1.99	4.47	-1.07	5.21	22.7	10.8	3.83	11.1	-4.75
COCCN(C)C[C@@H]1CN(C(=O)c2cccc(C(F)(F)F)c2)C[C@@H]1CO	-0.782	2.7	1.75	21.1	5.79	10	13.4	-3.37	2.65	14.6	-4.78
Cc1cc2nc(SCC(=O)N3CCOCC3)n(CC(C)C)c(=O)c2[nH]1	2.16	13.2	2.03	-4.31	-4.77	11.8	18.3	-10.6	-1.06	10.4	-2.79
c1csc(-c2nc(CN3CCCC3Cn3cncn3)co2)c1 (stereo not given)	-2.28	-5.48	-7.9	1.3	6.86	-3.18	5.68	-9.88	2.15	5	-3.71
Cc1ccc(NC2CCN(C(=O)COc3cccnc3)CC2)nn1	-5.07	21.5	-3.6	-4.99	-0.923	-1.94	14.1	12.9	4.17	15.2	-15.5
CCc1noc(C2CCCCN2C(=O)c2ccn(C3CCCC3)n2)n1 (stereo not given)	-3.89	20	-10.1	-4.33	5.89	-15.3	13.7	24.3	9.52	12.8	-15.7
Cc1ccoc1C(=O)N1CCO[C@H]2[C@H](OCC3CCOCC3)CC[C@@H]21	-3.5	5.33	-1.93	2.92	5.02	-48.9	-0.513	-9.79	2.08	-5	-3.9
Cc1ccc(C(O)CNC(=O)NCc2nc(C)cs2)cc1 (stereo not given)	-1.18	5.41	2.46	3.69	-6.56	1.43	12.9	5.94	2.65	12.2	-3.85
O=C(O)[C@@H]1CN(C(=O)c2ccc3[nH]nnc3c2)C[C@H]1c1cccc(F)c1	-4.68	11	-5.72	8.16	6.94	-3.99	12.6	3.52	4.17	8.64	-2.47
CN(C)C(=O)CN1C[C@@H]2CC[C@H](C1)N(C(=O)CCn1cncn1)C2	-2.58	5.41	-3.51	3.26	-1.16	-0.952	2.76	-15.8	6.88	9.76	-3.62
COc1ccc(-c2noc(CN3CCc4cncnc4C3)n2)cc1	-3.37	-15.8	-14.9	2.94	7.52	0	18.6	8.69	8.33	9.76	25
Cc1cccc2c1cnn2CCCNC(=O)CCCC(=O)O	-1.56	5.2	4.98	7.89	4.42	-112	0	2.46	4.3	16.1	-2.54

Source: ChEMBL document CHEMBL3988442, “University of Dundee, Small-Polar-MMV Screening Library” (2021)
